{
  "source": "PubChem BioAssay (NCI)",
  "note": "“And” between values parts separate entries of the source, which are not always exact repeats. Equal values may be shown once. The panel holds about 83,000 compounds, 20% with a hit somewhere; the sample as a whole holds those more often.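 96-well plates, one dose, 48 hours. Percent growth reported; active if below 10.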 The source made the active and inactive calls.",
  "data": [
    {"tested_on": "ACHN renal", "experiment": "NCI-60 one-dose screen, 48 h (100 = growth as untreated, 0 = no growth, -100 = all killed)", "conditions": "10 µM unless noted", "values": [
      {"smiles": "CCc1cccc2c3c(sc12)C(c1ccc(F)cc1)C(C#N)=C(/N=C/c1ccc(Cl)cc1)O3", "note": "(stereo not given)", "growth": "32.3% (inactive)"},
      {"smiles": "Cc1ccc2c(n1)C(=O)C(Cl)=C(Nc1ccc(C(=O)OC(C)(C)C)cc1)C2=O", "growth": "-21.5% [9.25 µM] (active)"},
      {"smiles": "Clc1ccc2[nH]cc(-c3cncn3CCc3ccc4c(c3)OCO4)c2c1", "growth": "78.4% (inactive)"},
      {"smiles": "CCCCCCCCCC(=O)NC(C)(C)C(=O)N1CCC[C@H]1C(=O)N[C@@H](CC(C)C)C(=O)N[C@@](C)(CC)C(=O)N[C@@H](CCC(N)=O)C(=O)N[C@H](CCC(N)=O)C(=O)NC(C)(C)C(=O)NC(C)(C)C(=O)N[C@@H](CCC(N)=O)C(=O)N[C@H](CC(C)C)C(=O)N[C@H](CO)CC(C)C", "growth": "-85.3% (active) and 18.4% (inactive)"},
      {"smiles": "C=C1CCc2nc(SCC(=O)O)ccc2N1", "growth": "102% (inactive)"},
      {"smiles": "CC[C@]12C=CCN3CC[C@@]4(c5ccc(OC)cc5N(C)[C@H]4[C@@](O)(C(=O)OC)[C@@H]1OC(=O)CCN1CCc4ccccc4C1)[C@@H]32", "growth": "99.3% (inactive)"},
      {"smiles": "CCOC(=O)c1cccnc1Nc1ccc(NC(=O)Nc2ccc(Cl)c(C(F)(F)F)c2)cc1", "growth": "35.3% (inactive)"},
      {"smiles": "Cc1ccc(S(=O)(=O)NCCCNc2nccc(-c3[nH]c(-c4ccccc4)nc3-c3ccc(F)c(O)c3)n2)cc1", "growth": "85.8% (inactive)"},
      {"smiles": "O=C(CSc1nnc(-c2ccc(Cl)cc2)n1-c1ccccc1)Nc1ccc(Cl)cc1", "growth": "-2.97% (active)"},
      {"smiles": "Cc1ccc2c(n1)C(=O)C(Cl)=C(Nc1ccc(C(F)(F)F)cc1)C2=O", "growth": "-98.4% (active)"},
      {"smiles": "CC(=O)C1=C(C)NC(NNc2ccccc2)=NC1c1ccc([N+](=O)[O-])cc1", "note": "(stereo not given)", "growth": "76% (inactive)"},
      {"smiles": "NC(N)=NS(=O)(=O)c1ccc(N=Nc2c(N)nn(-c3ccc([N+](=O)[O-])cc3[N+](=O)[O-])c2N)cc1", "growth": "101% (inactive)"},
      {"smiles": "NCCNC(=O)c1cccc(COc2ccccc2NC(=O)c2cc(Br)c(Br)[nH]2)c1", "growth": "101% (inactive)"},
      {"smiles": "COC(=O)CCCNCCCn1ccc2cc(NCc3cccc(-c4ccccc4)c3C)ccc21", "growth": "77.8% (inactive)"},
      {"smiles": "O=C(CCCCCCN1CC(=O)N2[C@@H](c3ccccc3Br)c3[nH]c4ccccc4c3C[C@H]2C1=O)NO", "growth": "70.2% (inactive)"},
      {"smiles": "CCCCOc1ccc(S(=O)(=O)N2CCN(c3nc(C)cc(N4CCOCC4)n3)CC2)cc1", "growth": "15.3% (inactive)"},
      {"smiles": "NS(=O)(=O)c1ccc(CCn2c(-c3ccc(C(=O)O)cc3)nc(-c3ccccc3)c2-c2ccccc2)cc1", "growth": "103% (inactive)"},
      {"smiles": "N#C/C(=N\\Nc1ccc(F)cc1)C(=O)Nc1cc(-c2ccccc2)nn1-c1ccccc1", "growth": "1.44% (active)"},
      {"smiles": "Cn1c2nc3ccccc3c-2cc2ccccc21", "growth": "21.2% (inactive)"},
      {"smiles": "NS(=O)(=O)c1nnc(/N=C/c2c(O)[nH]c3ccccc23)s1", "growth": "93.7% (inactive)"},
      {"smiles": "NC(=O)c1c(NC(=O)c2ccc(C(F)(F)F)cc2)sc2c1CCC(=O)C2", "growth": "-47.1% (active)"},
      {"smiles": "O=C(N/N=C\\c1ccc([N+](=O)[O-])cc1)c1ccc2nc(-c3ccc(Br)cc3)[nH]c2c1", "growth": "34.1% (inactive)"},
      {"smiles": "C#CCN(C)CCCOc1ccc(NC(=O)CCCCCCC(=O)NO)cc1Cl", "growth": "20.3% (inactive)"},
      {"smiles": "Fc1cc(F)cc(NNC(=S)c2ccccc2)c1", "growth": "55.4% (inactive)"},
      {"smiles": "Fc1ccc(-c2cn3c(-c4c[nH]c5ccc(Br)cc45)csc3n2)cc1", "growth": "49% (inactive)"},
      {"smiles": "CC[C@]12C=CCN3CC[C@]4(C(=C(C(=O)OC)C1)Nc1cc5c(cc14)[C@@H]1[C@H](O5)[C@@H](O)[C@@]4(CC)CC(C(=O)OC)=C5Nc6cc(O)ccc6[C@@]56CCN1C46)C32", "note": "(stereo not given in full)", "growth": "-14.3% (active)"},
      {"smiles": "Cc1cc(C)cc(NC2=C(Cl)C(=O)c3nc(C)ccc3C2=O)c1", "growth": "2.41% (active)"},
      {"smiles": "COc1ccc2c(c1)c(-c1nn3cc(-c4ccncc4)nc3s1)cn2C", "growth": "71.4% (inactive)"},
      {"smiles": "COC(=O)N1CCN(CCNCc2ccc(NC(=O)c3ccc(C)c(C#Cc4cnc5cccnn45)c3)cc2C(F)(F)F)CC1", "growth": "29.6% (inactive)"},
      {"smiles": "CC(C)(O)c1cncc(-c2ccc3ncc(C#N)c(N4CCc5cc(F)c(Cl)cc54)c3c2)c1", "growth": "6.6% (active)"},
      {"smiles": "O=C(/C=C/c1ccc(F)cc1)Nc1cccc2cccnc12", "growth": "105% (inactive)"},
      {"smiles": "C#CCN(C)CCCOc1ccc(NCc2ccc(C(=O)NO)cc2)cc1Cl", "growth": "9.03% (active)"},
      {"smiles": "COCCOc1ccc2ncc(C#Cc3cncc(C(=O)Nc4ccc(CN5CCN(C)CC5)c(C(F)(F)F)c4)c3)n2n1", "growth": "4.87% (active)"},
      {"smiles": "CC(C)NC(=O)c1cc(-c2ccc(NC(=O)Nc3ccc(F)cc3)cc2)nc2cccnc12", "growth": "103% (inactive)"},
      {"smiles": "O=C1c2ccccc2C23C(=C(c4cncnc4)c4ccccc42)CCCN13", "note": "(stereo not given)", "growth": "99.2% (inactive)"},
      {"smiles": "N#Cc1cccc(-c2cc(-c3ccc4c(c3)OCCO4)[nH]n2)c1", "growth": "44.2% (inactive)"},
      {"smiles": "CCC(=C(c1ccc(OCCN(C)C)cc1)c1ccc(OCCN(C)C)cc1)c1ccc(Cl)cc1", "growth": "-78.5% (active)"},
      {"smiles": "COc1ccccc1/C=C1\\Oc2ccc(O)c(O)c2C1=O", "growth": "101% (inactive)"},
      {"smiles": "CN1CCN(c2ccc(Nc3nc(NCCCNS(=O)(=O)c4ccccc4)c4sccc4n3)cc2)CC1", "growth": "20.2% (inactive)"},
      {"smiles": "Nc1nc(=O)n([C@H]2C[C@H](O)[C@@H](CO)O2)cc1C=O", "growth": "107% (inactive)"}
    ]}
  ]
}
